These results are taken from PubChem BioAssay (Tox21).

Assay [1] in a line: qHTS assay to identify small molecule antagonists of the androgen receptor (AR) signaling pathway using the MDA cell line in the presence of 0.5 nM R1881 - cell viability counter screen (AID 1259242). Further: nearly all actives have a fitted effect of over 45% in size. The method in brief:
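qHTS format. MDA-kb2 (MMTV-luc, AR/GR responsive) + cpd + 0.5 nM R1881 final, 16 hr 37C/0% CO2 → CellTiter-Fluor 30 min → fluorescence intensity.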
For orientation: Quantitative high-throughput screening tests each substance at several concentrations.

The target in assay [2] is Estrogen receptor (Homo sapiens) (UniProt P03372). In words: qHTS assay to identify small molecule antagonists of the estrogen receptor alpha (ER-alpha) signaling pathway using the BG1 cell line in the presence of 0.1 nM 17-beta-estradiol (AID 1259244). Further: nearly all actives have a fitted effect of over 50% in size. Further: potency means the concentration at half of the fitted maximal effect. Put shortly: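 Reporter is a stably transfected luciferase under four estrogen responsive elements in VM7Luc4E2 cells expressing native full-length ER-alpha; inhibition of 0.1 nM (final) 17beta-estradiol-driven signal over 22 h is read by luminescence.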

Assay [3] can be described thus: qHTS assay to identify small molecule HDAC inhibitors (AID 1259364).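 Further: wild-type HCT-116 cells with endogenous class I/II HDAC activity; top concentration of the series differs between compounds; nearly all actives have a fitted effect of over 45% in size.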 The method in brief: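 Quantitative high-throughput format: overnight-seeded HCT-116 cells got compounds for 2 hr at 37C; HDAC-Glo I/II reagent added, 30 min RT, luminescence measured.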
A short description of assay [4]: qHTS assay to identify small molecule HDAC inhibitors - cell viability counter screen (AID 1259365). Further: series mostly up to about 92 µM; nearly all actives have a fitted effect of over 50% in size. The method in brief:
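Wild-type HCT-116 cells, 1,500/well, cultured overnight, then compound-treated 2 h at 37 C. Viability measured as ATP luminescence with CellTiter-Glo after 30 min at room temperature.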

A short description of assay [5]: qHTS assay to identify small molecule antagonists of the sonic hedgehog signaling (Shh) pathway - cell viability counter screen (AID 1259367). Further: nearly all actives have a fitted effect of over 55% in size. The method in brief:
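Conditioned medium drove Shh signaling in 3T3 Gli1-Luc cells exposed to compounds at 37C and 5% CO2. Viability was determined from CellTiter-Fluor fluorescence, with reagent incubated 1 hr after 23 hr of treatment.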

Assay [6] in a line: qHTS assay to identify small molecule agonists of the sonic hedgehog signaling (Shh) pathway (AID 1259368; calls by dose curve;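 further: NIH/3T3-derived 3T3Gli1-Luc cells carrying a stable Gli1-driven firefly luciferase reporter; series mostly up to about 92 µM; nearly all actives have a fitted effect of over 15% in size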). The method in brief:
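Quantitative high-throughput format using a Gli1-driven firefly luciferase reporter line derived from NIH/3T3 cells. After a 24 hr compound treatment at 37 C and 5% CO2, luminescence reported Gli1 response element activity.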

A short description of assay [7]: qHTS assay to identify small molecule antagonists of the sonic hedgehog signaling (Shh) pathway (AID 1259369; calls by dose curve; further: nearly all actives have a fitted effect of over 45% in size). The method in brief:
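Stable Gli1-Luc reporter NIH/3T3 clone; quantitative HTS in stimulated mode with conditioned medium. Luminescence measured after 24hr compound treatment at 37 C.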

Assay [8] is described as follows: qHTS assay to identify small molecule agonists of the estrogen receptor beta (ER-beta) signaling pathway - cell viability counter screen (AID 1259380). Further: nearly all actives have a fitted effect of over 30% in size. Further: potency means the concentration at half of the fitted maximal effect. The method in brief:
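Steps: plate ER-beta-UAS-bla HEK293T cells, rest 6 hr; add compounds in DMSO; incubate 16 hr at 37C, 5% CO2; add FRET substrate 2 hr; add CellTiter-Glo, wait 30 min at room temperature; read luminescence.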

A short description of assay [9]: qHTS assay to identify small molecule antagonists of the estrogen receptor beta (ER-beta) signaling pathway - cell viability counter screen (AID 1259382). Further: nearly all actives have a fitted effect of over 55% in size. Further: potency means the concentration at half of the fitted maximal effect. The method in brief: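 Viability is scored by CellTiter-Glo luminescence (30 min, room temperature) in ER-beta-UAS-bla HEK293T wells already read for reporter fluorescence. Compound exposure lasts 16 hr at 37C alongside 1nM 17-beta-estradiol in charcoal-stripped serum medium.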

The target of assay [10] is Estrogen receptor (Homo sapiens) (UniProt P03372). In words: qHTS assay to identify small molecule agonists of the estrogen receptor alpha (ER-alpha) signaling pathway in the presence of an antagonist (AID 1259383; calls by dose curve; further: top concentration of the series differs between compounds; nearly all actives have a fitted effect of over 15% in size). The method in brief: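 Readout was ERE-driven luciferase luminescence in VM7Luc4E2 cells, which express full-length ER-alpha endogenously. Compounds were tested at 15 concentrations for 22hr alongside 10.0nM ICI-182,780 (final concentration).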

Assay [11] is described as follows: qHTS assay to identify small molecule phospholipidosis (PLD) inducers (AID 1259344; active means well fitted curve in the direction sought with a large enough effect; an effect the other way counts as inactive or inconclusive). Put shortly:
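After 4 h attachment on collagen I, HepG2 cells were dosed with compound alongside LipidTOX Red, kept 24 h at 37 C, fixed, and imaged for lamellar phospholipid pits.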

Assay [12] can be described thus: qHTS assay to identify small molecule agonists of the sonic hedgehog signaling (Shh) pathway - cell viability counter screen (AID 1259366). Further: nearly all actives have a fitted effect of over 50% in size. Put shortly:
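NIH/3T3-derived Gli1-Luc reporter cells, 2,000 per well, received compound after 4 h and were treated about 23 h at 37C. Viability measured in the same wells by CellTiter-Fluor fluorescence after 1 h.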

The nature of assay [13]: qHTS assay to identify small molecule agonists of the androgen receptor (AR) signaling pathway in the presence of an antagonist - cell viability counter screen (AID 1259379).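 Further: MDA-kb2 human breast cancer cells carrying an MMTV luciferase reporter; series mostly up to about 92 µM; nearly all actives have a fitted effect of over 25% in size.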 The method in brief: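 Nilutamide-containing (3.0uM final) MDA-kb2 cultures, 3,000 cells/well, were treated with compounds across 15 concentrations. After 16 hr at 37C with no CO2, cell viability was determined by CellTiter-Fluor fluorescence in the luciferase assay wells.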

Assay [14] addresses Androgen receptor (Homo sapiens) (UniProt P10275). As to the kind of experiment: qHTS assay to identify small molecule agonists of the androgen receptor (AR) signaling pathway in the presence of an antagonist (AID 1259381; calls by dose curve; further: nearly all actives have a fitted effect of over 15% in size). Put shortly: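 Reporter-gene luminescence from MDA-kb2 cells exposed 16hr at 37C (0% CO2) to 15-point compound titrations with 3.0uM final nilutamide as AR antagonist.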

Assay [15] in a line: qHTS assay to identify small molecule agonists or antagonists of the thyroid stimulating hormone receptor (TSHR) signaling pathway - wild type cell line counter screen (AID 1259384; calls by dose curve). Put shortly: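 Wild-type HEK293 cells were plated 18 h at 37 C/5% CO2, pin-dosed with compound plus Ro20-1724 medium, held 30 min at room temperature, then given cAMP-d2 and anti-cAMP-cryptate; fluorescence was read after 1 h. Fifteen concentrations, triplicate.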

The target in assay [16] is Thyrotropin receptor (Homo sapiens) (UniProt P16473). As to the kind of experiment: qHTS assay to identify small molecule antagonists of the thyroid stimulating hormone receptor (TSHR) signaling pathway (AID 1259385; calls by dose curve; further: nearly all actives have a fitted effect of over 20% in size). The method in brief:
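TSHR-HEK293 cells were plated and held 18 h at 37C/5% CO2, then given compound plus Ro20-1724 and stimulated with TSH at 1.5 ng/mL final. After 30 min at room temperature, cAMP was detected with cAMP-d2/anti-cAMP-cryptate (1 h) by fluorescence.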

Assay [17] in a line: qHTS assay to identify small molecule agonists of the estrogen receptor alpha (ER-alpha) signaling pathway in the presence of an antagonist - cell viability counter screen (AID 1259386).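 Further: series mostly up to about 92 µM; cells exposed to compounds for 22 h at 37 °C before the viability read; nearly all actives have a fitted effect of over 30% in size.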 Put shortly: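 In this counter screen, compound effects on VM7Luc4E2 viability were tested in the presence of the antagonist ICI-182,780 at 10.0nM final. Compounds were dosed at 15 concentrations, exposure lasted 22hr, and the CellTiter-Fluor signal was read.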

The target of assay [18] is Estrogen receptor beta (Homo sapiens) (UniProt Q92731). In words: qHTS assay to identify small molecule agonists of the estrogen receptor beta (ER-beta) signaling pathway (AID 1259377; active means well fitted activation curve with a large enough effect in the signal ratio in the repeat runs, not every such curve was filed as active; the % refers to the signal ratio). Put shortly:
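ER-beta-UAS-bla HEK293T cells in medium with 2% charcoal-stripped FBS were exposed to compounds for 16 h at 37C. Beta-lactamase reporter activity was read as fluorescence after 2 h with LiveBLAzer B/G FRET substrate at room temperature.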

Assay [19] has the same target. In words: qHTS assay to identify small molecule antagonists of the estrogen receptor beta (ER-beta) signaling pathway (AID 1259378; active means well fitted inhibition curve with a large enough effect in the signal ratio in the repeat runs, not every such curve was filed as active; the % refers to the signal ratio). The method in brief:
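ER-beta-UAS-bla HEK293T (GripTite) cells in 2% charcoal-stripped FBS medium were preincubated 6 hr at 37C, dosed with compound, then stimulated with 1 nM E2 (final) for 16 hr; beta-lactamase reporter read by B/G FRET fluorescence after 2 hr substrate loading.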

Results filed as inconclusive are left out. Activity calls are given as the source filed them. Unless noted, the call rests on the fitted dose curve; in most records, active means well fitted curve in the direction sought with a large enough effect in the repeat runs; inconclusive means weak or mixed curves; inactive means no such curve, though single readings can be large; an effect the other way counts as inactive or inconclusive.

Thyrotropin receptor (Homo sapiens), sequence (P16473 whole entry, looked up): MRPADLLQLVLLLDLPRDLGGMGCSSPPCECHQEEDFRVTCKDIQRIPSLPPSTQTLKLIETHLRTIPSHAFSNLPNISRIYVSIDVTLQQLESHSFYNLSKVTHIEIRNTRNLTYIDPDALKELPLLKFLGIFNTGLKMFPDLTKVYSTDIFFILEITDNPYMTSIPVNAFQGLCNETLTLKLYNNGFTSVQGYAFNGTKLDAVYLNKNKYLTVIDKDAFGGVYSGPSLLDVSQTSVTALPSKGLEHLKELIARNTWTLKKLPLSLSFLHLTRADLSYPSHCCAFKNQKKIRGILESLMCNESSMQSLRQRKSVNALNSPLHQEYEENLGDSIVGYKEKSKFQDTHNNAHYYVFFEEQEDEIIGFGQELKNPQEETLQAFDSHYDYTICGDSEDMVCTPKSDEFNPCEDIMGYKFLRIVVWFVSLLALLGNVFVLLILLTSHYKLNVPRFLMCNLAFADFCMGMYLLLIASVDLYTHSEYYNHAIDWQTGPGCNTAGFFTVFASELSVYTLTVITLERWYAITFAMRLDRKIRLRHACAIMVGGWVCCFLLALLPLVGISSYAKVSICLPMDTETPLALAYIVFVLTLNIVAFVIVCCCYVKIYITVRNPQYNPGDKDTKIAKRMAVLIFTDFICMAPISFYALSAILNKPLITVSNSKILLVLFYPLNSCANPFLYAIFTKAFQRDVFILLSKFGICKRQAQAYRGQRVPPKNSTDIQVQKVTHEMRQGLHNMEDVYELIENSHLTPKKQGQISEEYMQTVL
Estrogen receptor (Homo sapiens), sequence (P03372 whole entry, looked up): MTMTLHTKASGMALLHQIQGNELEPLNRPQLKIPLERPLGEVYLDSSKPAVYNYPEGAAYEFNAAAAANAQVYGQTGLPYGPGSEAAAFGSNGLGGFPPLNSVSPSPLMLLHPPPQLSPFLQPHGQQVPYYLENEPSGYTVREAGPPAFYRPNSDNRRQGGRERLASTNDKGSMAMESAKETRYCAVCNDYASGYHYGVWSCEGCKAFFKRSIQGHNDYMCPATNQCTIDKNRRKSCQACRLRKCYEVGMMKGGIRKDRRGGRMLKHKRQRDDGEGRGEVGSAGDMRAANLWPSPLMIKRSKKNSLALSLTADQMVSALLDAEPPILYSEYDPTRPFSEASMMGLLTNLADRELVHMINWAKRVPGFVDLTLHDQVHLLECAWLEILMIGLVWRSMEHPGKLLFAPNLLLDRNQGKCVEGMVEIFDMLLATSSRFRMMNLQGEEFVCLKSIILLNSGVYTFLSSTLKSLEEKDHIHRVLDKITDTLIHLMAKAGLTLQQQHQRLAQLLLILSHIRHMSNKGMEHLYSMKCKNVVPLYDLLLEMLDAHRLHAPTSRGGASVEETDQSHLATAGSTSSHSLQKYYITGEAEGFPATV
Estrogen receptor beta (Homo sapiens), sequence (Q92731 whole entry, looked up): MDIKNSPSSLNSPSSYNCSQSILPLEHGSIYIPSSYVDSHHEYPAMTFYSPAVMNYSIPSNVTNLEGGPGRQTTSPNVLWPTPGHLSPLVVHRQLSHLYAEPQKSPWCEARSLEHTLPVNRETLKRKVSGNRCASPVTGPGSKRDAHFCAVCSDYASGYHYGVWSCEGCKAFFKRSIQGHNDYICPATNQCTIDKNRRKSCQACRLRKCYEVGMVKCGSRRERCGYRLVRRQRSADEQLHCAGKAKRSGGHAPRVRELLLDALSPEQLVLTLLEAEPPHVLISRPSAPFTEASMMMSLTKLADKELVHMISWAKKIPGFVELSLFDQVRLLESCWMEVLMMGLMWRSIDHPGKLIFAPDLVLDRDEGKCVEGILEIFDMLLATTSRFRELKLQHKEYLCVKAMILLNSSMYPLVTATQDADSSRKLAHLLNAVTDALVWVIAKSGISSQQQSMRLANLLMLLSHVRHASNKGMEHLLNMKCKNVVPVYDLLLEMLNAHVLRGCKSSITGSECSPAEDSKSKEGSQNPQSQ
Androgen receptor (Homo sapiens), sequence (P10275 whole entry, looked up): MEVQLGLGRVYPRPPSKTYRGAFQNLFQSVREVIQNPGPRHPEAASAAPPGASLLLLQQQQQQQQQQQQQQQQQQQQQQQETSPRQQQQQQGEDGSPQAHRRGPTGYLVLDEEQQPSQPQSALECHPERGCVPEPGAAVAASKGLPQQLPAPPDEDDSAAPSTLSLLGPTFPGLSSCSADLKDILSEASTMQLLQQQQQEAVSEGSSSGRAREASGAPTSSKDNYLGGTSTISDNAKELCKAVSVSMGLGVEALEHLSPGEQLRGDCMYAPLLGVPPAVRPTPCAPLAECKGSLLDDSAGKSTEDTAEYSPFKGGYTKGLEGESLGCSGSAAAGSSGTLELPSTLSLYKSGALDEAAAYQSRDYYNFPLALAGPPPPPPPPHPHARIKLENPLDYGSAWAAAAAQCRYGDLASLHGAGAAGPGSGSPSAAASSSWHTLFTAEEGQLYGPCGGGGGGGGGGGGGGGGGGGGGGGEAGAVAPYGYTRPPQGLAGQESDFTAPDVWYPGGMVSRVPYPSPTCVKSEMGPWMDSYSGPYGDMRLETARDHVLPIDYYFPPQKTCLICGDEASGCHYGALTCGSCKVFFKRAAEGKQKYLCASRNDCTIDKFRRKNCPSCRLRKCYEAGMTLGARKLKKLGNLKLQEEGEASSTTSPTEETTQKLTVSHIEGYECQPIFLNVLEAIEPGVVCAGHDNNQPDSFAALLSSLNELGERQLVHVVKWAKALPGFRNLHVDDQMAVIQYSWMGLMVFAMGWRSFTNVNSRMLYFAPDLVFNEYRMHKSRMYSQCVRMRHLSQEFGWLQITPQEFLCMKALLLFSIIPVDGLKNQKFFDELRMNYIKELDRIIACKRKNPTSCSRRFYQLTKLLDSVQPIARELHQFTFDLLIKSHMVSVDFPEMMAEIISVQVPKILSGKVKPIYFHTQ

`Cc1cccc2c1cc1ccc3cccc4ccc2c1c34`: the Potency result in assay [1], in [2], in [3], in assay [4], in assay [5] and in assay [6] was “inactive” in each case. Also, the Potency result in [7], in assay [8], in [9] and in assay [10] was “inactive” each time.

On to `CCc1oc2ccccc2c1C(=O)c1cc(Br)c(O)c(Br)c1`, for which the Potency entry in assay [1], in assay [11], in [3], in assay [4], in assay [12] and in assay [5] was “inactive” in each case. Besides, the Potency result in assay [6], in [7], in assay [13], in assay [14], in assay [9] and in assay [10] was “inactive” throughout. For the same compound, the Potency entry in assay [16] and in assay [17] was “inactive” each time. Further, the compound was called inactive in [15].

For the compound `CCc1cc(Cc2cc(CC)c(N)c(CC)c2)cc(CC)c1N`, the Potency entry in assay [1], in [4], in assay [12], in assay [5], in assay [6] and in [18] was “inactive” in each case. Also, the Potency entry in assay [10] and in assay [16] was “inactive” each time. Besides, the figures for the Potency in assay [2], in assay [8] and in assay [9] were 54.5 µM (active), 27.3 µM (active) and 48.6 µM (active), respectively. In addition, the outcome in [15] was inactive.

On to `CCOC(=O)/C=C(C)/C=C/C=C(C)/C=C/c1c(C)cc(OC)c(C)c1C`, for which the Potency entry in assay [1], in assay [11], in [3], in assay [4], in assay [12] and in assay [5] was “inactive” throughout. Besides, the Potency entry in assay [6], in assay [13], in assay [8], in assay [9], in assay [10] and in assay [16] was “inactive” in each case. Besides, the result in assay [15] was inactive.

For the compound `CN(C)[C@@H]1C(=O)C(C(N)=O)=C(O)[C@@]2(O)C(=O)C3=C(O)c4c(O)cccc4C[C@H]3C[C@@H]12`, the Potency result in [1], in assay [2], in assay [4], in [12], in [5] and in assay [6] was “inactive” throughout. Further, the Potency result in assay [7], in assay [13], in [9], in assay [10], in assay [16] and in [17] was “inactive” each time. Further, the call in assay [15] was inactive.

With `O=[N+]([O-])c1ccccc1Nc1ccccc1`, the Potency result in assay [1], in assay [2], in assay [4], in assay [12], in assay [5] and in assay [6] was “inactive” throughout. In addition, the Potency entry in assay [7], in assay [18], in assay [19], in assay [13], in assay [8] and in assay [9] was “inactive” in each case. Also, in assay [10], the Potency result is “inactive”. For the same compound, the compound was classed as inactive in [15].

As to `CCCC(C)c1ccccc1O` (stereo unspecified), the Potency entry in assay [1], in assay [2], in [3], in [4], in [6] and in assay [18] was “inactive” throughout. Also, the Potency entry in [19], in assay [13], in assay [8], in [9], in [10] and in assay [16] was “inactive” throughout. Besides, the Potency entry in assay [17] was “inactive”. In assay [15], the outcome was inactive.
